Screens from PubChem.
RE007 growth inh – less growth of the S. pombe RE007 Vpr strain; Potency, µM (titrated, usually from 92.2 µM), most hits filed as inhibitors; AID 651644; S. pombe RE007 Vpr strain, BacTiter-Glo ATP luminescence, 24 h; hit rate 0.21% among 360,000; active = well fitted falling curve with a large enough effect; inconclusive = small, poorly fitted or top-dose-only effect; inactive = no such curve, though single readings can be large or run the other way; note: nearly all actives have a fitted effect of over 50% in size
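Fission yeast strain RE007, carrying one chromosomally integrated HIV-1 vpr copy, was seeded at OD 0.01 in PMG+AL medium with 23 nL pinned compound. After 24 h at 30 °C and 99% humidity, viability was read by BacTiter-Glo luminescence.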
CHX counter – affects cycloheximide protein synthesis inhibition readout, counter-screen; cell reporter, cycloheximide protein synthesis inhibition counterscreen; max response, %; hit rate 12% among 300,000; AID 2314; in the data active = max response mostly above about 13%, no sharp cut-off; inactive = mostly below about 14%; note: read at 38.3 µM for the half of the compounds with a filed dose
TbPYK inhibitor – inhibitors of Trypanosoma brucei pyruvate kinase; Q57TT1; TbPYK enzyme, Kinase-Glo Plus ATP luminescence, 45 min; Potency, µM (titrated, usually from 76.8 µM), actives largely listed as inhibitors; AID 624173; hit rate 0.12% among 410,000; note: nearly all actives have a fitted effect of over 50% in size
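Luminescence from Kinase-Glo Plus, added after a 45-minute room-temperature reaction, served as the end-point read-out. The enzyme and substrate were preincubated with compound before ADP (130 uM final) initiated turnover. Concentration-effect curves came from normalized qHTS data.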
Shiga toxin inh – Shiga toxin inhibition | inhibition, % at 38.7 µM | Vero cells, Shiga toxin protein synthesis inhibition reporter | AID 2315 | hit rate 9.2% among 290,000; in the data active = inhibition mostly above about 28%, no sharp cut-off; inactive = mostly below about 43%
LmPK inhibitor – blocks Leishmania mexicana pyruvate kinase activity; purified LmPK, Kinase-Glo ATP luminescence, 1 h; Potency, µM (titrated, usually from 57.5 µM), hits mostly inhibitors; hit rate 0.37% among 290,000; AID 1721
Target sequence (Q27686 whole entry, looked up): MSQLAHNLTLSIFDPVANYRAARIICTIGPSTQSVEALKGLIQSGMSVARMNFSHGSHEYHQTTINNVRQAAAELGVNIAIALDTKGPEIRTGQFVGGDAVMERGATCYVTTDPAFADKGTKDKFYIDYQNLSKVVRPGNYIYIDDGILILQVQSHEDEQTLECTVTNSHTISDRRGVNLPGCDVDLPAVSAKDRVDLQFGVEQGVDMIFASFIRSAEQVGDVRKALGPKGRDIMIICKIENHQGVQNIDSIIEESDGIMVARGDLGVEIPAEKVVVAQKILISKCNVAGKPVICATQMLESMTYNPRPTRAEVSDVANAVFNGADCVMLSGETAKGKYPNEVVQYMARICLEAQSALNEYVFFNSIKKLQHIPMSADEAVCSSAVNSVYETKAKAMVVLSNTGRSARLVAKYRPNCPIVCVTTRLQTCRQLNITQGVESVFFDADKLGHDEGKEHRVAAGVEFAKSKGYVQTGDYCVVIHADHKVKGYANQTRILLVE
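In 50 mM imidazole pH 7.2 with 7 mM MgCl2, LmPK (0.1 nM) turned over PEP (0.5 mM) and ADP (0.1 mM) for 1 h at room temperature. Luciferase read-out of ATP.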
Giardia FBPA inh – inhibitors of Giardia lamblia fructose-1,6-bisphosphate aldolase. A8B2U2. purified Giardia FBPA. Potency, µM (titrated, usually from 59.6 µM), most hits filed as inhibitors. hit rate 0.71% among 290,000. AID 2451; note: nearly all actives have a fitted effect of over 55% in size
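Giardia FBPA (40 nM reagent) was preincubated 10 min at RT with compound (up to 57.5 uM final), then substrate plus GAPDH/TPI/NAD/arsenate coupling system with diaphorase/resazurin was added; resorufin fluorescence (525/598 nm) was read after 20 min.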
A number is an active result; . = inactive; ? = inconclusive; / = not tested or not shown; + = active, no number; ! = not confirmed by another sample; [ ] = another dose, or the depositor's remark. Shown is part of a subset that was picked to be rich in hits. Unless noted, calls come from the whole dose curve; as a rule, active = well fitted curve in the direction sought with a large enough effect; inconclusive = small, poorly fitted or top-dose-only effect, or another doubt; inactive = no such curve, though single readings can be large; an effect the other way counts as inactive or inconclusive.

SMILES	RE007 growth inh	CHX counter	TbPYK inhibitor	Shiga toxin inh	LmPK inhibitor	Giardia FBPA inh
Cc1ccc(C)c(Cn2nnc(C(=O)NCc3ccccc3)c2N)c1	/	/	.	/	/	/
COc1ccc(NC(=O)Nc2ccc3oc(C)nc3c2)cc1	.	30	.	67	.	.
CCOC(=O)COc1ccc2c(C)c(CCN(CC)CC)c(=O)oc2c1Cl	/	.	.	.	/	.
COc1ccc(NC(=O)CSc2nc3ncccc3[nH]2)cc1OC	.[3.69 µM]	.	/	.	.	.
CCCCC(=O)Nc1ccc2c(c1)nc(CCNC(=O)c1ccco1)n2C	.	15	.	.	.	/
COc1ccc(/C(C)=N\NC(=O)c2ccc3c(c2)OCO3)cc1OC	/	39	/	.	.	.
NC(=O)c1ccc(-c2ncc(-c3ccccc3)o2)cc1	.	44	.	85	.	.
O=P(O)(O)OC[C@@H](O)CO	/	/	.	/	/	/
C/C(=C\C(=O)c1ccccc1)NNC(=O)c1ccc(Cl)cc1	.	22	.	/	.	.
Cc1ccc2nc(SCC(=O)NCc3cccs3)[nH]c2c1	.	11	.	.	.	.
Cc1ccc(SCCN2CCN(C)CCC2=O)cc1	.	28!	.	77	.	.
O=C(O)c1cccc(NC(=O)c2ccc(COc3ccc(Cl)cc3)cc2)c1	.	.	.	.	.	.
CN(C)S(=O)(=O)Oc1ccsc1C(=O)Nc1ccccc1Cl	.	.	.	.	.	.
Cn1c2ccccc2c(=O)c2ccc(C#CC3(O)CCCCC3)cc21	.	34.9	.	41.2	.	.
CCOc1ccccc1CNc1ncnc2ccc(-c3c(C)noc3C)cc12	/	30	.	.	/	.
CCn1nc(C)c(CNC(=O)c2cc(COc3ccccc3SC)on2)c1C	.	24.9	.	.	.	/
O=c1c2ccccc2nc(-c2cccs2)n1-c1ccc2ccccc2c1	.	28.8	.	+	.	.
CC(C)c1ccc(/C=N/NC(=O)C2CCCC2)cc1	.	80	.	88	.	.
O=C(NCC1CCCO1)c1ccc(COc2ccccc2Br)cc1 (stereo unspecified)	.	.	.	+	.	.
CN1CCN(C(=S)c2ccc(-c3cccc([N+](=O)[O-])c3)o2)CC1	.	51	.	102	.	.
COc1cc(/C=N/NC(=O)c2ccncc2)ccc1O	.[18.4 µM]	.	.	.	.	.
COCCn1c(C)cc(C(=O)CSc2nc3ccccc3s2)c1C	.	80	.	.	.	.
CCOCCn1cnc2sc(C(=O)Nc3ccccc3C(=O)OC)c(C)c2c1=O	/	/	.	/	/	/
C#CCN(C[C@H]1[C@H](OC(=O)Nc2c(C)noc2C)[C@H](OC(=O)Nc2c(C)noc2C)C[C@@H](C(=O)OC)[C@H]1C(=O)OC)S(=O)(=O)c1ccc(C)cc1	.	/	.	/	/	/
O=C(NNC1=NC2(CCCC2)Cc2ccccc21)c1ccncc1	.	.	.	.	.	.
SMILES	RE007 growth inh	CHX counter	TbPYK inhibitor	Shiga toxin inh	LmPK inhibitor	Giardia FBPA inh
COC(=O)c1cccc(/C=N/NC(N)=S)c1O	.	27.2	.	.	.	.
O=C1NCCCC2c3c(cc(Br)c(O)c3Br)OC12N1CCOCC1 (stereo unspecified)	.	.	.	.	.	.
NC(c1csc(Nc2cc(NCCCO)ncn2)n1)c1ccccc1Cl (stereo unspecified)	.[18.4 µM]	/	.	/	/	/
Cn1c(CCNC(=O)c2ccco2)nc2cc(NC(=O)c3ccccc3)ccc21	.	36	.	80	.	/
O=C(Nc1ccccc1)c1ccsc1	.	27	.	.	.	.
COc1ccc(C(=O)/C=C/c2ccc(C)cc2)c(OC(=O)c2ccc([N+](=O)[O-])cc2)c1	.	32	.	.	.	.
Fc1ccccc1/C=N/Nc1nc2ccccc2o1	.	49.9	.	79.2	.	.
CCCOc1ccc(/C=C/C(=O)N2CCOCC2)cc1	.	56	.	61	.	.
CCOc1ccc(NC(=O)Nc2cc(C(C)C)ccc2C)cc1	/	.	/	.	.	.
COc1ccc(OCCCC(=O)Nc2nc(C)c(C(C)=O)s2)cc1	.	.	.	.	.	.
CN(CC(=O)Nc1ccc(Br)cc1)Cc1ccccc1	.	19	.	.	.	.
COC(=O)[C@@]1(Cc2ccccc2)[C@H]2c3cc(C(=O)N4CCCC4)n(Cc4ccc(O)c(OC)c4)c3C[C@H]2CN1C(=O)c1ccccc1	/	/	/	/	/	.
Clc1c(Cl)c(Cl)c(Cl)c(Cl)c1Cl	/	.	/	.	/	.
CCOc1ccc(NC(=O)Nc2cccn(Cc3ccccc3)c2=O)cc1	.	31	.	.	.	?
Cc1c(Br)c([N+](=O)[O-])nn1C(C)C(=O)N1CCc2ccccc2C1 (stereo unspecified)	.	27	.	30	.	/
Cc1cc(NCCCN2CCOCC2)n2ncc(-c3ccc(Cl)cc3)c2n1	.	22	.	.	.	.
CCCCCCCN1C(Nc2ccccc2)=NC[C@@H]1C	.	/	.	/	/	/
CC(=O)NC(=Cc1ccccc1)C(=O)N1CCCC1C(=O)O (stereo unspecified)	.	/	.	/	/	/
COc1ccc(SCC(CC(C)C)N2CCN(CCc3ccccc3)CCC2=O)cc1 (stereo unspecified)	/	56	/	57	/	.
O=C(N/N=C/c1ccc(O)cc1O)NC12CC3CC(CC(C3)C1)C2	.	24	.	33	.	.
Cc1ccc(-c2nnc(SCc3cccc(C#N)c3)o2)cc1	/	/	.	/	/	/
O=C(C1CCN(C2CC(=O)N(c3cccc(Cl)c3)C2=O)CC1)N1CCCCCC1 (stereo unspecified)	7.1µM	.	.	.	.	.
CC(C)N1C/C(=C/c2cccnc2)C(=O)/C(=C/c2cccnc2)C1	.	20.6	.	.	.	.
Cc1ccc(CSCCNC(=O)c2ccc(N(C)S(=O)(=O)c3ccccc3)cc2)cc1	.	.	.	.	.	.
Cc1nc(Nc2ccccc2)c2oc3ccc(Cl)cc3c2n1	.	18	.	43	.	.
SMILES	RE007 growth inh	CHX counter	TbPYK inhibitor	Shiga toxin inh	LmPK inhibitor	Giardia FBPA inh
COc1ccc(/C=C2/C(=O)N(Cc3ccccc3)N=C2C)cc1	.	.	.	.	.	.
Nn1c(SCC(=O)Nc2cccnc2Cl)nnc1-c1ccccc1	.	/	?	/	/	/
CSc1ccc(CCNC(=O)c2c(C)nn(-c3ccc(F)cc3)c2-n2cccc2)cc1	/	/	.	/	/	/
O=C(CNC(=O)c1ccc(Cl)cc1)OCC(=O)c1ccc2c(c1)OCCO2	.	45	.	.	.	.
N#CC(=C(O)CN1CCN(c2ccccc2F)CC1)c1nc(-c2ccccc2)cs1	.	/	.	/	/	/
COc1ccc(N2CCN(C(=O)CSc3nc4ccccc4nc3Cc3ccc(Cl)cc3)CC2)cc1	/	/	.	/	/	/
O=C(CSc1ccsc1[N+](=O)[O-])Nc1cc(F)ccc1F	.	19	.	45	.	.
